Values joined by “and” are separate entries in the source; they are usually repeats but may differ in a detail not shown here. Equal values may be shown once. In all, about 5,500 compounds went through this assay and about 2,000 (36%) were called active. Inconclusive results (about 18%) are left out. No stated cut-off is given here; in the data, active means normalized growth mostly below about 0.91 (no sharp cut-off); inconclusive means no clear call, values can overlap the other calls; inactive means mostly above about 0.92. The list shows a part of the results. Some compounds were tested as several samples or in several runs, with calls that do not always agree.
Experiment: chemical genetic growth profiling, strain panel (AID 1159580);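 further: tested at 20 µM; growth read once vehicle control cultures reached saturation at 30 °C; 1 = growth at the plate median or of vehicle wells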
Details: growth OD

Measured: normalized growth

CN1CCN(CCCN2c3ccccc3Sc3ccc(Cl)cc32)CC1
0.0843 (active) and 0.921 (inactive): S. cerevisiae deletion strains, locus YNL128W, strain TEP1, stronger effect = lower value
0.512 (active) and 0.943 (inactive): S. cerevisiae deletion strains, locus YNL153C, strain GIM3, stronger effect = lower value
inactive: S. cerevisiae deletion strains, locus YKL009W, strain mrt4, stronger effect = lower value 0.936 | S. cerevisiae deletion strains, locus YKL068W, stronger effect = lower value 0.989 | S. cerevisiae deletion strains, locus YKL085W, strain MDH1 (second series), stronger effect = lower value 0.979 | S. cerevisiae deletion strains, locus YKL085W, strain MDH1, stronger effect = lower value 0.979 | S. cerevisiae deletion strains, locus YKL160W, strain elf1, stronger effect = lower value 0.974 | S. cerevisiae deletion strains, locus YKR026C, strain gcn3, stronger effect = lower value 0.976 | S. cerevisiae deletion strains, locus YKR091W, strain srl3, stronger effect = lower value 0.982 | S. cerevisiae deletion strains, locus YLL001W, strain dnm1, stronger effect = lower value 0.959 | S. cerevisiae deletion strains, locus YLL041C, strain sdh2, stronger effect = lower value 0.943 | S. cerevisiae deletion strains, locus YLR039C, strain RIC1, stronger effect = lower value 1.18 | S. cerevisiae deletion strains, locus YLR058C, strain SHM2, stronger effect = lower value 0.963 | S. cerevisiae deletion strains, locus YLR102C, strain apc9, stronger effect = lower value 1.01 | S. cerevisiae deletion strains, locus YLR113W, strain HOG1, stronger effect = lower value 0.966 | S. cerevisiae deletion strains, locus YLR258W, strain gsy2, stronger effect = lower value 0.943 | S. cerevisiae deletion strains, locus YLR262C, strain YPT6 (second series), stronger effect = lower value 1.06 | S. cerevisiae deletion strains, locus YLR262C, strain YPT6, stronger effect = lower value 0.689 | S. cerevisiae deletion strains, locus YLR268W, strain sec22, stronger effect = lower value 0.935 | S. cerevisiae deletion strains, locus YLR357W, strain rsc2, stronger effect = lower value 0.914 | S. cerevisiae deletion strains, locus YLR370C, strain arc18, stronger effect = lower value 0.953 | S. cerevisiae deletion strains, locus YLR371W, strain rom2, stronger effect = lower value 1.01 | S. cerevisiae deletion strains, locus YLR384C, strain iki3, stronger effect = lower value 0.987 | S. cerevisiae deletion strains, locus YML016C, strain PPZ1, stronger effect = lower value 0.986 | S. cerevisiae deletion strains, locus YML032C, strain rad52, stronger effect = lower value 0.909 | S. cerevisiae deletion strains, locus YML124C, strain tub3, stronger effect = lower value 0.997 | S. cerevisiae deletion strains, locus YMR078C, strain ctf18, stronger effect = lower value 1 | S. cerevisiae deletion strains, locus YMR129W, stronger effect = lower value 0.966 | S. cerevisiae deletion strains, locus YMR205C, strain PFK2, stronger effect = lower value 0.943 | S. cerevisiae deletion strains, locus YNL071W, strain lat1, stronger effect = lower value 0.918 | S. cerevisiae deletion strains, locus YNL175C, strain NOP13, stronger effect = lower value 0.983 | S. cerevisiae deletion strains, locus YNL183C, strain NPR1, stronger effect = lower value 0.987 | S. cerevisiae deletion strains, locus YNL197C, strain WHI3, stronger effect = lower value 0.975 | S. cerevisiae deletion strains, locus YNL224C, strain SQS1, stronger effect = lower value 1 | S. cerevisiae deletion strains, locus YNL248C, strain rpa49, stronger effect = lower value 0.913 | S. cerevisiae deletion strains, locus YNL250W, strain rad50, stronger effect = lower value 0.983 | S. cerevisiae deletion strains, locus YNL271C, strain bni1, stronger effect = lower value 0.994 | S. cerevisiae deletion strains, locus YNL298W, strain CLA4, stronger effect = lower value 0.937 | S. cerevisiae deletion strains, locus YNL322C, strain KRE1 (second series), stronger effect = lower value 0.995 | S. cerevisiae deletion strains, locus YNR049C, strain mso1, stronger effect = lower value 0.986 | S. cerevisiae deletion strains, locus YOL012C, strain htz1 0.226 | S. cerevisiae deletion strains, locus YOL147C, strain pex11, stronger effect = lower value 0.938 | S. cerevisiae deletion strains, locus YOR061W, strain CKA2, stronger effect = lower value 0.913 | S. cerevisiae deletion strains, locus YOR069W, strain VPS5, stronger effect = lower value 0.996 | S. cerevisiae deletion strains, locus YOR080W, strain dia2, stronger effect = lower value 1 | S. cerevisiae deletion strains, locus YOR136W, strain idh2, stronger effect = lower value 0.925 | S. cerevisiae deletion strains, locus YOR144C, strain elg1, stronger effect = lower value 1 | S. cerevisiae deletion strains, locus YOR231W, strain MKK1, stronger effect = lower value 0.968 | S. cerevisiae deletion strains, locus YOR290C, strain snf2, stronger effect = lower value 0.913 | S. cerevisiae deletion strains, locus YOR316C, strain cot1, stronger effect = lower value 1.01 | S. cerevisiae deletion strains, locus YPL078C, strain atp4, stronger effect = lower value 0.92 | S. cerevisiae deletion strains, locus YPL106C, strain sse1, stronger effect = lower value 0.999 | S. cerevisiae deletion strains, locus YPL240C, strain hsp82, stronger effect = lower value 0.983 | S. cerevisiae deletion strains, locus YPL256C, strain CLN2, stronger effect = lower value 0.978 | S. cerevisiae deletion strains, locus YPR119W, strain clb2, stronger effect = lower value 1.01 | S. cerevisiae deletion strains, locus YPR141C, strain kar3, stronger effect = lower value 0.999 | S. cerevisiae deletion strains, locus YPR167C, strain met16, stronger effect = lower value 0.979
active: S. cerevisiae deletion strains, locus YKL190W, strain CNB1, stronger effect = lower value 0.124 | S. cerevisiae deletion strains, locus YKR001C, strain vps1, stronger effect = lower value 0.0709 | S. cerevisiae deletion strains, locus YLL026W, stronger effect = lower value 0.898 | S. cerevisiae deletion strains, locus YLR027C, strain aat2, stronger effect = lower value 0.843 | S. cerevisiae deletion strains, locus YLR221C, strain rsa3, stronger effect = lower value 0.885 | S. cerevisiae deletion strains, locus YLR320W, strain mms22, stronger effect = lower value 0.866 | S. cerevisiae deletion strains, locus YLR330W, strain CHS5, stronger effect = lower value 0.892 | S. cerevisiae deletion strains, locus YLR342W, strain FKS1 (second series), stronger effect = lower value 0.405 | S. cerevisiae deletion strains, locus YLR342W, strain FKS1, stronger effect = lower value 0.523 | S. cerevisiae deletion strains, locus YLR418C, strain cdc73, stronger effect = lower value 0.25 | S. cerevisiae deletion strains, locus YML120C, strain ndi1, stronger effect = lower value 0.823 | S. cerevisiae deletion strains, locus YMR058W, strain fet3, stronger effect = lower value 0.742 | S. cerevisiae deletion strains, locus YMR125W, strain sto1, stronger effect = lower value 0.869 | S. cerevisiae deletion strains, locus YMR223W, strain ubp8, stronger effect = lower value 0.784 | S. cerevisiae deletion strains, locus YMR231W, strain pep5, stronger effect = lower value 0.0744 | S. cerevisiae deletion strains, locus YMR263W, strain SAP30, stronger effect = lower value 0.717 | S. cerevisiae deletion strains, locus YNL067W, strain RPL9B, stronger effect = lower value 0.724 | S. cerevisiae deletion strains, locus YNL209W, strain ssb2, stronger effect = lower value 0.652 | S. cerevisiae deletion strains, locus YNL233W, strain BNI4, stronger effect = lower value 0.635 | S. cerevisiae deletion strains, locus YNL307C, strain MCK1, stronger effect = lower value 0.777 | S. cerevisiae deletion strains, locus YNL322C, strain KRE1, stronger effect = lower value 0.0727 | S. cerevisiae deletion strains, locus YNR052C, strain pop2, stronger effect = lower value 0.732 | S. cerevisiae deletion strains, locus YOL006C, strain TOP1, stronger effect = lower value 0.427 | S. cerevisiae deletion strains, locus YOR001W, strain rrp6, stronger effect = lower value 0.864 | S. cerevisiae deletion strains, locus YOR070C, strain gyp1, stronger effect = lower value 0.347 | S. cerevisiae deletion strains, locus YOR083W, strain WHI5 (second series), stronger effect = lower value 0.652 | S. cerevisiae deletion strains, locus YOR083W, strain WHI5, stronger effect = lower value 0.669 | S. cerevisiae deletion strains, locus YOR106W, strain vam3, stronger effect = lower value 0.161 | S. cerevisiae deletion strains, locus YOR184W, strain ser1, stronger effect = lower value 0.248 | S. cerevisiae deletion strains, locus YOR265W, strain rbl2, stronger effect = lower value 0.91 | S. cerevisiae deletion strains, locus YOR270C, strain vph1, stronger effect = lower value 0.673 | S. cerevisiae deletion strains, locus YPL051W, strain arl3, stronger effect = lower value 0.778 | S. cerevisiae deletion strains, locus YPL241C, strain CIN2, stronger effect = lower value 0.484 | S. cerevisiae deletion strains, locus YPR163C, strain tif3, stronger effect = lower value 0.148 | S. cerevisiae deletion strains, strain wtn01, stronger effect = lower value 0.355 | S. cerevisiae strains, strain wild type, stronger effect = lower value 0.0575
0.151 (active) and 1.03 (inactive): S. cerevisiae deletion strains, locus YMR307W, strain GAS1, stronger effect = lower value
0.101 (active) and 1.03 (inactive): S. cerevisiae deletion strains, locus YPL055C, strain LGE1, stronger effect = lower value

— PubChem BioAssay AID1159580 (chemical genetic matrix, 2015)
